JMJD2A Tudor inh – blocks the human JMJD2A Tudor domain; O75164; AlphaScreen JMJD2A-Tudor / H3K4me3 peptide binding; Potency, µM (top dose mostly 114 µM), inactives show at the highest dose activity change, negative = inhibition, actives largely listed as inhibitors; actives 4.4% (n = 390,000); further: on the % scale 0 is the no-effect control and ±100 the full control effect; nearly all actives have a fitted effect of over 50% in size
G9a block – G9a (human) methyltransferase inhibition. Q96KQ7. G9a H3K9 monomethylation, AlphaScreen, 2 h. Potency, µM (doses to about 102 µM), for the others: at the highest dose activity, negative = inhibition, hits mostly inhibitors. actives 8.8% (n = 350,000). AID 504332; further: on the % scale 0 is the no-effect control and ±100 the full control effect; nearly all actives have a fitted effect of over 75% in size
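G9a (20 nM) was preincubated 15 min with compound, then reacted 2 h at room temperature with 500 nM biotin-H3K9 peptide and 20 µM SAM. Monomethyl-H3K9 detected by AlphaScreen using anti-H3K9me1 antibody.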
BAZ2B inh – blocks human BAZ2B | Potency, µM (top dose mostly 114 µM), for inactives: top-dose activity change, negative = inhibition, actives largely listed as inhibitors | actives 4.4% (n = 360,000) | Q9UIF8 | AlphaScreen BAZ2B-H3K14Ac peptide displacement; further: on the % scale 0 is the no-effect control and ±100 the full control effect; nearly all actives have a fitted effect of over 60% in size
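Inhibition is scored as reduced AlphaScreen emission. The BAZ2B/b-H3(5-23)K14Ac complex (50 nM each) in PBS pH 7.4, 0.01% Tween-20 meets compound (up to 110 uM) for 30 min at RT before bead addition.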
HP1b chromo inh – blocks HP1-beta chromodomain binding to methylated histone tails; AlphaScreen HP1-beta / biotin-H3K9me3 peptide binding; actives 0.56% (n = 390,000); Potency, µM (highest dose often 114 µM), for the others: at the highest dose activity change, negative = inhibition, usual class: inhibitors; further: nearly all actives have a fitted effect of over 70% in size
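HP1-beta protein (50 nM final) preincubated 30 min at room temperature with biotinylated H3(1-18)K9me3 peptide (50 nM) in PBS pH 7.4, 0.01% Tween-20, then compound added for 30 min. AlphaScreen streptavidin donor/nickel chelate acceptor beads (10 ug/mL final), 30 min dark, luminescence read.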
Sfp inh – blocks B. subtilis Sfp PPTase activity; Q9F4F7; Biochemical Sfp PPTase activity, qHTS; Potency, µM, without a hit: largest response in the series, negative = inhibition, hits mostly inhibitors; actives 3.5% (n = 310,000);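 further: the enzyme is Sfp with the accession as filed and its product quenches rhodamine fluorescence; 0% = enzyme reaction without inhibitor and -100% = no enzyme wells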
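With Hepes-Na pH 7.6 buffer containing 10 mM MgCl2, Sfp (15 nM) modified BHQ-2-YbbR (12.5 uM) using rhodamine-CoA (5 uM). Two reads 30 minutes apart at 525/598 nm yielded each well's rate.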
Numbers without * were called inactive; u = inconclusive; x = no result given; [ ] = another dose, or the depositor's remark. Sampled rows, rich in hits. Any-hit rate of the full collection: about 12%. The call rests on the fitted dose curve; in most records, active means well fitted curve in the direction sought with a large enough effect; inconclusive means small, poorly fitted or top-dose-only effect, or another doubt; inactive means no such curve, though single readings can be large; an effect the other way counts as inactive or inconclusive. Potency means the concentration at half of the fitted maximal effect.

SMILES	JMJD2A Tudor inh	G9a block	BAZ2B inh	HP1b chromo inh	Sfp inh
CC(=O)c1ccc(N(CC(=O)NC2CCCC2)C(=O)CNC(=O)c2ccco2)cc1	4%	12%	-2%	45%	21%
Cc1cc(C)cc(N(CC(=O)N2CCCCCC2)S(C)(=O)=O)c1	-1%	7%	1%	56%	8%
CCN1CCN(CC(=O)Nc2c(OC)cccc2OC)CC1	5µM*	40µM*	18µM*	45µM*	79µM*
NC(N)=N/N=C/c1ccc(Cl)c(Cl)c1	-15%	-9%	-2%	32%	-4%
Cc1ccc(C(=O)c2cc([N+](=O)[O-])ccc2N2CC(C)OC(C)C2)cc1 (stereo not drawn)	u	8%[59 µM]	-32%	-1%	10%
NC(=O)C1(N2CCCCC2)CCN(C(=O)c2ccc(C#CC3(O)CCCCC3)cc2)CC1	-13%	23%[12.7 µM]	7%	22%	7%
C=CCn1c(Cc2cccs2)nnc1SCC(=O)Nc1ccc(OC)c(OC)c1	-11%	23%[12.7 µM]	12%	29%	8%
O=c1[nH]c(-c2ccccc2)c(-c2ccccc2)o1	-18%	45µM*	-30%	22%	14%
Cc1cc(C)n(NC(=S)NC2CCCC2)c(=O)c1C#N	11µM*	-2%	-14%	33%	-3%
O=C(NCc1ccccc1)c1nc(-c2ccc(Cl)cc2)n2c1CCCCC2	22µM*	14µM*	13µM*	-5%	x
O=C(On1c(-c2ccccc2)nc2ccccc2c1=O)c1ccco1	89µM*	u	-29%	-4%	-28%
CC(=O)c1ccc(S(=O)(=O)NCCC(=O)NC2CCN(Cc3ccccc3)CC2)cc1	4.5µM*	x	x	14µM*	x
O=C(Oc1cccc2cccnc12)c1ccco1	-17%	26%[59 µM]	71µM*	28%	-22%
N#Cc1cc(Sc2ccccn2)c(Sc2ccccn2)cc1C#N	-18%	32µM*	2%	14%	-12%
CCOC(=O)c1c(NC(=O)CSc2nc3ccccc3s2)sc(C(C)=O)c1C	-1%	44%	2%	12%	11%
CCOc1ccc(Nc2nc(N)c(C(=O)c3ccccc3Cl)s2)cc1	45µM*	-33%[59 µM]	u	u	x
CCC/C(=N\NC(=O)c1ccccc1C)c1ccccc1	-13%[57.1 µM]	9%[59 µM]	3%	67%	27%
CCOc1cc(/C=N/NC(=O)CN2CCOCC2)ccc1OCc1ccc(Cl)cc1	-12%	-10%[59 µM]	7%	24%	6%
CCN(c1ccccc1)S(=O)(=O)c1ccc(C(=O)N(CCN(C)C)c2nc3c(F)cc(F)cc3s2)cc1	x	45µM*	-15%	x	3%
Cc1ccc(C(=O)c2oc3ccccc3c2NC(=O)Cc2coc3ccc(C)cc23)cc1	18%	3%[59 µM]	4%	78%	x
Cc1ccc(CN2C(=O)C(O)(CC(=O)c3ccc(C)cc3)c3ccccc32)cc1 (stereo not drawn)	50µM*	11µM*	13µM*	u	x
COc1cccc(C(C(=O)NCc2ccccc2)N(C(=O)Cn2nnc3ccccc32)c2cccc(C(C)=O)c2)c1 (stereo not drawn)	3%	0%[59 µM]	-2%	46%	x
Cc1cc(C(=O)COc2cc(F)ccc2[N+](=O)[O-])c(C)n1C1CC1	u	35µM*	u	-7%	4%
Cc1[nH]cnc1CSCCN	1µM*	u	u	-6%	7.1µM*
Cc1ccc(S(=O)(=O)N2CCN(c3nc(-c4ccnnc4)nc4ccccc34)CC2)cc1	32µM*	x	x	32%	x
NS(=O)(=O)c1ccc(CNC(=O)Cc2ccc(S(=O)(=O)N3CCOCC3)s2)cc1	-12%	-4%	9%	10%	x
CC(=O)N1CCN(CC(=O)Nc2cc([N+](=O)[O-])ccc2Cl)CC1	-20%	40µM*	3%	12%	-1%
CC(C)(C)C(=O)c1sc(Nc2ccccc2)nc1N	56µM*	25µM*	50µM*	u	u
Nc1nnc(SCc2cccnc2)s1	-1%	-25%[12.7 µM]	26%	6%	-6%
CC1CC(=O)C2=C(C1)Nc1ccccc1SC2c1ccc(F)cc1 (stereo not drawn)	-11%	1%[59 µM]	-26%	36%	1%

Bioassay records deposited in PubChem by National Center for Advancing Translational Sciences (NCATS).
